An excerpt weighted towards active compounds, which were near 11% of everything screened.
Sm TGR inh – qHTS Assay for the Inhibitors of Schistosoma Mansoni Peroxiredoxins; Schistosoma mansoni thioredoxin glutathione reductase (TGR), Q962Y6; purified TGR, DTNB reduction, TNB absorbance 405 nm; Potency, µM (top dose mostly 114 µM), hits mostly inhibitors; 360,000 tested, 3% active; AID 485364, 2010; also: nearly all actives have a fitted effect of over 60% in size
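Kinetic colorimetric format: TGR-catalysed, NADPH-driven DTNB reduction monitored via TNB absorbance. Enzyme dispensed at 20 nM; compound exposure 15 min at room temperature before reaction start.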
AMA1-RON2 inh – qHTS for Inhibitors of AMA1-RON; Towards Development of Antimalarial Drug Lead: Primary Screen | AlphaScreen AMA1-biotinylated RON2 peptide binding | Potency, µM (doses to about 58.2 µM), usual class: inhibitors | 360,000 tested, 0.2% active | AID 720542, 2013; also: nearly all actives have a fitted effect of over 45% in size
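AMA1 (3D7) with his tag at 25 nM final met compounds first, then biotinylated RON2 peptide at 25 nM; detection used donor plus acceptor beads, 10 µg/mL apiece, read by AlphaScreen after 30 min at room temperature.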
Pf growth 96h – Primary qHTS for delayed death inhibitors of the malarial parasite plastid, 96 hour incubation | 320,000 tested, 6.9% active | Potency, µM (doses to about 28.7 µM), hits mostly inhibitors | AID 504834, 2011 | P. falciparum luciferase reporter growth, 96 h
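P. falciparum expressing integrated firefly luciferase grown in erythrocytes (2% hematocrit, 0.05% parasitemia final) with compounds for 96 hours at 37 C, 5% CO2. Growth inhibition read as loss of luminescence after adding luciferase detection reagent.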
Pf growth 48h – Primary qHTS for delayed death inhibitors of the malarial parasite plastid, 48 hour incubation; P. falciparum luciferase growth in erythrocytes, 48 h; 310,000 tested, 5.9% active; AID 504832, 2011; Potency, µM (highest dose often 28.7 µM), usual class: inhibitors
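Cell-based growth assay: transgenic P. falciparum expressing firefly luciferase, cultured in red cells within RPMI 1640 containing 0.5% w/v Albumax, 24 mM bicarbonate and gentamycin. A drop in luciferase activity indicates inhibition.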
NS1 function inh – qHTS Assay for Inhibitors of Influenza NS1 Protein Function; Potency, µM (series often up to 46.1 µM); 270,000 tested, 0.4% active; AID 2326, 2010; calls by dose curve; also: actives are rising curves; nearly all actives have a fitted effect of over 50% in size
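OD600 was taken as the measure of yeast growth restored by compound in an NS1-expressing S. cerevisiae strain. Cells had been washed out of glucose medium and diluted 1:100 into galactose -URA medium, pH 6.0.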
A number is an active result; [ ] = remark or other dose. Unless noted, calls follow the shape of the dose curve; as a rule, active = well fitted curve in the direction sought with a large enough effect; inconclusive = small, poorly fitted or top-dose-only effect, or another doubt; inactive = no such curve, though single readings can be large; an effect the other way counts as inactive or inconclusive.

`CC(OC(=O)c1ccc(NS(=O)(=O)c2ccc3[nH]c(=O)[nH]c3c2)cc1)C(=O)Nc1ccc(Cl)cc1` (stereo not given) gave Sm TGR inh inactive, AMA1-RON2 inh inactive, Pf growth 96h 0.59µM, Pf growth 48h 0.83µM and NS1 function inh inactive.
O=C(Oc1ccc2ccc(OC(=O)N3CCOCC3)cc2c1)N1CCOCC1 was read as Sm TGR inh inactive, AMA1-RON2 inh inactive, Pf growth 96h 10µM, Pf growth 48h inactive and NS1 function inh inactive.
OC[C@@H]1CN(Cc2ccc(-c3ccccc3)cc2)C[C@H](n2cnc3c(NCc4ccc(F)cc4)ncnc32)O1 was read as AMA1-RON2 inh inactive.
Screening COc1ccc(-c2[nH]c(-c3cc(OC)c4c(c3)OCO4)nc2-c2ccccc2)cc1 returned Sm TGR inh inactive, AMA1-RON2 inh inactive[11.6 µM], Pf growth 96h inconclusive, Pf growth 48h 4.1µM and NS1 function inh inactive.
`Cc1cc(=O)n2c(C(=O)Nc3ccc(C(=O)OC(C)C)cc3)c(C(=O)Nc3ccccc3)sc2n1` gave Sm TGR inh inactive, AMA1-RON2 inh inactive, Pf growth 96h inconclusive and Pf growth 48h inconclusive.
CCC(=O)Oc1ccc2c(c1)O/C(=C\c1ccco1)C2=O was read as Sm TGR inh 11µM, AMA1-RON2 inh inactive, Pf growth 96h inactive, Pf growth 48h inactive and NS1 function inh inactive.
For CC1Cc2cc(S(=O)(=O)N3CCCCC3)ccc2N1C(=O)C1CCC1 (stereo not given) the results were Sm TGR inh inactive, AMA1-RON2 inh inactive, Pf growth 96h inconclusive, Pf growth 48h inconclusive and NS1 function inh inactive.
`O=C(/C=C/c1ccc(N2CCCCC2)c([N+](=O)[O-])c1)c1ccc(O)cc1` gave Sm TGR inh inactive, AMA1-RON2 inh inconclusive, Pf growth 96h inconclusive, Pf growth 48h inconclusive and NS1 function inh inactive.
Screening COC(=O)c1ccc(C2OCC(C)(C)CO2)cc1 returned Sm TGR inh inactive, AMA1-RON2 inh inactive, Pf growth 96h inconclusive and Pf growth 48h inactive.
For CCOC(=O)CSC1=NN2CCS(=O)(=O)N=C2S1 the results were Sm TGR inh 10µM, AMA1-RON2 inh inactive, Pf growth 96h inactive and Pf growth 48h inactive.
Screening CC(C)C[C@@H](NC(=O)[C@H](Cc1ccccc1)NC(=O)c1cnccn1)B(O)O returned Pf growth 96h 0.03µM and Pf growth 48h 0.067µM.
CCOC(=O)C1=C(c2ccccc2)NC(N)=NC1c1ccc(OCc2ccc(Cl)cc2)c(OC)c1 (stereo not given) was read as Sm TGR inh inactive, AMA1-RON2 inh inactive, Pf growth 96h 1.7µM, Pf growth 48h 1.5µM and NS1 function inh inactive.
For CCN1C(=O)[C@H]2[C@H]3CN=C(SCc4ccc(Cl)cc4)N3[C@@](CC)(C(=O)OC)[C@H]2C1=O the results were AMA1-RON2 inh inactive.
Screening COc1ccc(CCNC(=O)[C@H](CC(C)C)NC(=O)N2CCn3c2nc2ccccc23)cc1OC returned Sm TGR inh inactive, AMA1-RON2 inh inactive, Pf growth 96h inconclusive, Pf growth 48h inconclusive and NS1 function inh inactive.
For O=C(Oc1c(Br)cc([N+](=O)[O-])cc1Br)c1cccnc1 the results were Sm TGR inh inactive, AMA1-RON2 inh inactive, Pf growth 96h 6.6µM, Pf growth 48h inactive and NS1 function inh inactive.
For Cc1ncc([N+](=O)[O-])n1CCOC(=O)NC(NCc1ccccc1)C(Cl)(Cl)Cl (stereo not given) the results were Sm TGR inh inactive, AMA1-RON2 inh inactive, Pf growth 96h 0.33µM, Pf growth 48h 8.3µM and NS1 function inh inactive.
`CCc1ccc(C(O)(CC(C)C)C(CN2CCOCC2)c2ccccc2)cc1` (stereo not given) gave Sm TGR inh inactive, AMA1-RON2 inh inconclusive, Pf growth 96h inactive, Pf growth 48h inconclusive and NS1 function inh inactive.
`COc1ccc(S(=O)(=O)N2CCN(c3ccccn3)CC2)c(OC)c1` gave Sm TGR inh inactive, AMA1-RON2 inh inactive, Pf growth 96h 4.7µM, Pf growth 48h inactive and NS1 function inh inactive.
For COc1ccc(C(=O)CN2CCN(S(=O)(=O)c3ccc(F)cc3)CC2)cc1 the results were Sm TGR inh inactive.
For c1ccc(COc2ccccc2CNC2CCCC2)cc1 the results were Sm TGR inh inactive, AMA1-RON2 inh inactive, Pf growth 96h 5.2µM, Pf growth 48h inconclusive and NS1 function inh inactive.
Screening O=C(C1=C[C@H](c2ccc3c(c2)OCO3)C[C@H](OCc2ccc(CO)cc2)O1)N1CCCCCCC1 returned Sm TGR inh inactive, AMA1-RON2 inh inactive, Pf growth 96h inconclusive, Pf growth 48h inconclusive and NS1 function inh inactive.
`N/C(=N\OC(=O)c1ccc([N+](=O)[O-])cc1)c1cccnc1` gave Sm TGR inh inactive, AMA1-RON2 inh inactive[11.6 µM], Pf growth 96h inactive, Pf growth 48h inactive and NS1 function inh inactive.
`CCCC(O)(CCN1CCOCC1)c1ccc(Br)cc1` (stereo not given) gave Sm TGR inh inconclusive, AMA1-RON2 inh inactive, Pf growth 96h inconclusive, Pf growth 48h inactive and NS1 function inh inactive.
`O=C(NC1CCCCC1)N1CCN(S(=O)(=O)c2ccc(F)cc2)CC1` gave Sm TGR inh inactive, AMA1-RON2 inh inactive, Pf growth 96h inconclusive, Pf growth 48h inactive and NS1 function inh inactive.
COCCN(CCOC)Cc1c(O)ccc2c1O/C(=C\c1ccco1)C2=O was read as Sm TGR inh 3.55µM, AMA1-RON2 inh inactive, Pf growth 96h inactive and NS1 function inh inactive.
`Cc1cccc(OCC(=O)Nc2ccc(N3CCN(C(=O)c4ccco4)CC3)cc2)c1` gave Sm TGR inh inactive, AMA1-RON2 inh inactive, Pf growth 96h inactive, Pf growth 48h 9.28µM and NS1 function inh inactive.
Screening Cc1noc(C)c1CCC(=O)Nc1cc(Cl)ccc1C(=O)O returned AMA1-RON2 inh inactive.
COc1ccc(/C=C2\Oc3cc(OC(=O)N4CCOCC4)ccc3C2=O)cc1 was read as Sm TGR inh inactive, AMA1-RON2 inh inactive, Pf growth 96h inconclusive, Pf growth 48h inconclusive and NS1 function inh inactive.
`COc1ccc(NC(=O)Cn2c(=O)oc3cc(Cl)ccc32)c(OC)c1` gave Sm TGR inh inactive, AMA1-RON2 inh inactive, Pf growth 96h inconclusive, Pf growth 48h inactive and NS1 function inh inactive.
`C/C(CC(=O)Nc1cccc2c1CCCC2)=N\NC(=O)COc1ccccc1` gave Sm TGR inh inactive, AMA1-RON2 inh inactive, Pf growth 96h 2.08µM, Pf growth 48h inactive and NS1 function inh inactive.
Screening Cc1ccc(-c2nnc(SC(C)C(=O)NCC3CCCO3)nc2-c2ccc(C)cc2)cc1 (stereo not given) returned Sm TGR inh inactive, AMA1-RON2 inh inactive, Pf growth 96h 9.28µM and Pf growth 48h 13.1µM.
Cc1ccccc1/C=N/Nc1ccnc2cc(Cl)ccc12 was read as Sm TGR inh inactive, AMA1-RON2 inh inactive, Pf growth 96h 0.83µM, Pf growth 48h 0.83µM and NS1 function inh inactive.
For O=C(NCCCCc1ccccc1)c1nn(-c2ccccc2)nc1CO the results were Sm TGR inh inactive.
For NC(=O)c1ccsc1NC(=O)CSc1ccccc1F the results were Sm TGR inh inactive, AMA1-RON2 inh inactive, Pf growth 96h 9.3µM, Pf growth 48h inactive and NS1 function inh inactive.

High-throughput results (PubChem BioAssay)
